± gives the standard deviation.
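Also: 1 nM active piRISC with 0.1 nM target library at 33 °C single turnover.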

In this assay the test system is MILI (PIWIL2) piRISC loaded with L1MC piRNA (26 nt). The assay can be described thus: pre-steady-state target cleavage rate (min^-1); guide: L1MC piRNA 5'p-UAACUAAAUACUAUGCAAGCUGUAGG; MIWI and MILI are mouse PIWI proteins and EfPiwi is from a freshwater sponge; tags in brackets are library labels; higher = faster piRNA-guided slicing of the target. Conditions: auxiliary factor: 500 nM mouse GTSF1. In short, it runs like this: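 At 33 °C in HEPES–potassium acetate buffer, a transcribed, DNA-blocked target RNA library […] was exposed for 0–8 or 0–960 min to 1 nM active affinity-purified piRISC carrying a single synthetic guide, with or without 500 nM GTSF1 partner protein. Uncleaved targets were sequenced and normalised to depth and to weakly complementary targets. With three trials pooled and k3 capped at 0.0001 min^-1, a burst-and-steady-state fit produced the pre-steady-state cleavage rate.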
Turning to UCCUGGAACUGCUUGCAUAGUAUAUAGUUA, the “pre-steady-state target cleavage rate” value came to 0.128 ± 0.021.
With UCCUGGAUGUGGAUGCAUAGUAUUUAGUUA the figure was 0.092 ± 0.012; with UCCUGGAUCAGCAUGCAUAGUAUUUAGUAA, 0.246 ± 0.012; with UCCUGGAACAGCUUGAAUAGUAUUUAGUUA, 0.243 ± 0.023.
In the case of UCCUGCAACUGCUUGCAUAGUAUUUAGUUA, the “pre-steady-state target cleavage rate” value came to 0.322 ± 0.025.
With UCCUGGAUGUGGUAGCAUAGUAUUUAGUUA, the “pre-steady-state target cleavage rate” value turned out to be 0.0258 ± 0.011.
Next, UCCUGGAUGACCUUGCAAAGUAUUUAGUUA: 0.0397 ± 0.011; UCCUGGUAGAGCUUGCAUAGUAUUUAGUUA: 0.245 ± 0.015; UCCUGGAUGAGCGUUGCAUAGUAUUUAGUUA: 0.192 ± 0.017.
For UCCUGGAUGUGCUGCAUAGUAUUUAGUUA, the “pre-steady-state target cleavage rate” value is 0.0672 ± 0.009.
Take UCCUGGAACAGCUUGCAUAGUAUUUACGUUA: the “pre-steady-state target cleavage rate” value was 0.204 ± 0.027.
For the sequence UCCUGGAACAGCAUGCAAAGUAUUUAGUUA, the “pre-steady-state target cleavage rate” value was determined as 0.129 ± 0.014.
On to UCCUGGAUCAGCUAGCAUAGUAUUUAGUAA, for which the “pre-steady-state target cleavage rate” value was 0.219 ± 0.012.
For the sequence UCCUGGUACAGCUUGGAUAGUAAUUAGUUA, the “pre-steady-state target cleavage rate” value came to 0.226 ± 0.057.
As for UCCUGGAUCAGCUUGCAUAGUAUUUAGAAA, the “pre-steady-state target cleavage rate” value stood at 0.138 ± 0.022.
Take UCCUGCUACACCUAGCAUAGUAUUUAGUUA: the “pre-steady-state target cleavage rate” value stood at 0.254 ± 0.021.
Turning to UCCUGCUAGCAGCUUGCAUAGUAUUUAGUUA, the “pre-steady-state target cleavage rate” value stood at 0.259 ± 0.014.
As to UCCUGCUACAGCUGUGCAUAGUAUUUAGUUA, the “pre-steady-state target cleavage rate” value was 0.263 ± 0.025.
With UCCUGCAUCAGCUUGCAUAGUAUUUAGUAA the figure was 0.223 ± 0.019; with UCCUGGAAGAGCUUGCUUAGUAUUUAGUUA, 0.204 ± 0.016; with UCCUGGAUGGGCUUGCAUAGUAUUUAGUUA, 0.17 ± 0.021.
With UCCUGGUACAGCUUGCAUAAUAUUUAGUUA, the “pre-steady-state target cleavage rate” value was found to be 0.338 ± 0.068.
For UCCUGGAUCUGCUUGCAUAGUAUUUAGUAA, the “pre-steady-state target cleavage rate” value was 0.22 ± 0.014.
Next, UCCUCCAACAGGUUGCAUAGUAUUUAGUUA: 0.28 ± 0.011.

The record behind these values is the supplement of paper PMC10338343.
